# Where “and” joins values, the source holds several entries; their conditions need not be identical. Equal values may be shown once. Inconclusive results are not listed. A number with no mark means an inactive call. Calls of active or inactive are those of the source. Calls come from the whole dose curve; as a rule, active = well fitted activation curve with a large enough effect in the repeat runs; inconclusive = weak or mixed curves; inactive = flat fitted curve, though single readings scatter.
# Test: A CellTox Green Cytotoxicity Assay to monitor cytotoxicity in HEK293 cells - 40 hour (AID 1224871); note: nearly all actives have a fitted effect of over 45% in size
# Details: CellTox Green fluorescence; series mostly up to 76.8 µM; cytotoxicity increase: at the top concentration
# Text: National Center for Advancing Translational Sciences [NCATS]
# NIH Chemical Genomics Center [NCGC]
# U.S. Environmental Protection Agency [EPA]
# National Institutes of Environmental Health Sciences [NIEHS]
# National Toxicology Program [NTP]
# Cell-based models are critical for drug discovery. Determining the natural cytotoxic effects resulting from test compounds is an essential research activity. A CellTox Green Cytotoxicity Assay to monitor cytotoxicity in real time of continues cell culture during 40 hours of the compound treatment was used to screen Tox21 10K library compounds in Hek293 cells. CellTox Green Cytotoxicity Assay is a nonlytic, homogeneous, biofluorescent method to measure cytotoxicity in cell culture after experimental manipulation. The assay system uses a proprietary asymmetric cyanine dye that is excluded from viable cells but preferentially stains the dead cell's DNA. […] Viable cells produce no appreciable increases in fluorescence. Therefore, the fluorescence signal produced by the binding interaction with dead cell DNA is proportional to cytotoxicity.
# The mixture of Hek293 cell suspension and reagents were dispensed at 600cells/6 ul/well in 1536-well tissue culture treated black solid bottom plates using a Multidrop dispenser. After the assay plates were incubated at a 37 C/5% CO2 incubator for 5 hours, 23 nL of compounds dissolved in DMSO, positive and negative controls was transferred to the assay plate by a pintool work station. The plates were incubated at 37 C for 40 hours. The fluorescence intensity were measured at 0h, 8h, 16h, 24h, 32h and 40h time points using ViewLux plate reader during compound treatment.
# % is set by controls: 0 for no effect and ±100 for the full control effect; potency is the fitted concentration of half-maximal effect.
SMILES,cytotoxicity increase,Potency
O=C(/C=C/c1ccc(O)c(O)c1)O[C@@H](C(=O)O)[C@@H](OC(=O)/C=C/c1ccc(O)c(O)c1)C(=O)O,-9.85%,–
O=S(=O)(O)c1ccc(N=Nc2c(O)ccc3ccccc23)cc1,-28.5%,–
Cc1nc2n(c(=O)c1CCN1CCC(c3noc4cc(F)ccc34)CC1)CCCC2,0.108% [at 35.3 µM],–
CCCNCCC,-5.85%,–
CC(C)CCOC(=O)/C=C/c1ccccc1,22.8%,–
Cc1ccc(C)cc1,5.9%,–
CCCCCCCCCCCCOC(=O)c1ccc(O)cc1,22.1%,–
Cc1cc(C)c(/C=C2\C(=O)Nc3ccccc32)[nH]1,–,9.52 µM (active)
C=CCCC(=O)/C=C/C1C(C)=CCCC1(C)C (stereo not given),–,24.5 µM (active)
Cc1cccc(C(=O)O)c1O,-3.01% [at 35.3 µM],–
CC(C)=CCC1=C(O)c2ccccc2C(=O)C1=O,-1.31%,–
CCc1oc2ccccc2c1C(=O)c1cc(I)c(O)c(I)c1,0.905% [at 35.3 µM],–
CCCC(=O)OCOC(=O)C1=C(C)NC(C)=C(C(=O)OC)C1c1cccc(Cl)c1Cl (stereo not given),-6.23% [at 35.3 µM],–
Nc1nc(-c2ccccc2)cs1,3.89%,–
Cc1ccc(N/N=c2\c(=O)cc/c(=N\Nc3ccc(S(=O)(=O)O)cc3)c2=O)c(C)c1,-27.2%,–
CCCCCCOC(=O)C(C)CC (stereo not given),-7.23%,–
C#C[C@]1(OC(C)=O)CC[C@H]2[C@@H]3CCC4=C/C(=N/O)CC[C@@H]4[C@H]3CC[C@@]21CC,23.9% [at 35.3 µM],–
CCCCCC/C=C\CCCCCCCC(=O)O,6.86%,–
O=S(=O)(O)c1ccccc1/C=C/c1ccc(-c2ccc(/C=C/c3ccccc3S(=O)(=O)O)cc2)cc1,1.27%,–
Cc1ccc(C(=O)O)cc1,5.12%,–

SMILES,cytotoxicity increase,Potency
OC[C@H]1O[C@H](O[C@H]2O[C@H](CO)[C@@H](O)[C@H](O)[C@H]2O)[C@H](O)[C@@H](O)[C@@H]1O,4.89%,–
O=c1[nH]c(=O)n([C@H]2C[C@H](O)[C@@H](CO)O2)cc1F,-2.25% [at 35.3 µM],–
C=Cc1ccccc1C=C,-7.04% [at 200 µM],–
CCCCCc1ccc(Cl)cc1,-1.9%,–
O=C(O)c1cc(N=Nc2ccc([N+](=O)[O-])cc2)ccc1O,2.8%,–
CCN(CCN)c1cccc(C)c1,19.6%,–
CC(C)(C)c1csc(-c2cc3cc(OCc4ccccc4CC(=O)O)ccc3o2)n1,–,54.9 µM (active)
NC[C@H]1O[C@H](O[C@H]2[C@H](O[C@@H]3O[C@H](CO)[C@@H](O)[C@H]3O)C(O)[C@H](N)C[C@@H]2N)[C@H](N)[C@@H](O)[C@@H]1O (stereo not given in full),-12.4% [at 6.97 µM],–
Cc1cc(C(C)(C)C)c(O)c(C)c1Cn1c(=O)n(Cc2c(C)cc(C(C)(C)C)c(O)c2C)c(=O)n(Cc2c(C)cc(C(C)(C)C)c(O)c2C)c1=O,-1.84%,–
CCCCCCCCCCCCCC[N+](C)(C)C,–,29.9 µM (active) and 48.9 µM (active) and 26.8 µM (active)
CCOC(=O)NNc1ccc(N(CC)CC(C)O)nn1 (stereo not given),-17.2% [at 35.3 µM],–
CCCCCCCCCCCC(=O)OCC(C)OC(=O)CCCCC(=O)O (stereo not given),-14% [at 35.3 µM],–
CC(C)=CCNc1ncnc2c1ncn2[C@@H]1O[C@H](CO)[C@@H](O)[C@H]1O,5.53% [at 35.3 µM],–
C=CC(=O)OCCOC(=O)C=C,–,43.6 µM (active)
CC(C)(C)C1CCC(=O)CC1,2.21%,–
CCCC(=O)OCCc1ccccc1,–,49 µM (active)
CCOC(=O)Cn1cccc1-c1nc(-c2ccc(OC)cc2)c(-c2ccc(OC)cc2)s1,9.02% [at 35.3 µM],–
Cc1ccc(C(C)C)cc2c(C)ccc1-2,24.2% [at 35.3 µM],–
O=C1NC(=O)[C@@H]2CC=CC[C@H]12,-5.77%,–
O=C(O)Cc1ccc2c(c1)C(=O)c1ccccc1CO2,-3.65% [at 35.3 µM],–

# From PubChem BioAssay (Tox21)
